Bioassay records as filed in PubChem.
TPT1 inhibitor = blocks Candida albicans tRNA 2'-phosphotransferase; recombinant caTPT1, FP RNA substrate dephosphorylation; inhibition, % at 5 µM; 300,000 tested, 0.81% active; AID 1962;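 active = inhibition above the mean of all tested compounds plus 3 SD, set per screening campaign, cut at about 24% in these data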
Platelet DG rel = modulates dense granule release in human platelets. human platelet-rich plasma, SFLLRN dense granule ATP release, luminescence. inhibition, %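 (compounds screened at 7.5 µM in platelet-rich plasma)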. 300,000 tested, 0.22% active;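 active = mean replicate score, as percent of positive control, at or above 50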
PHOSPHO1 block = blocks human PHOSPHO1 phosphatase activity. 290,000 tested, 1.1% active. Q8TCT1. inhibition, % at 13.3 µM. recombinant PHOSPHO1, absorbance phosphatase assay; in the data active = inhibition above about 60%
Target sequence (Q8TCT1 whole entry, looked up): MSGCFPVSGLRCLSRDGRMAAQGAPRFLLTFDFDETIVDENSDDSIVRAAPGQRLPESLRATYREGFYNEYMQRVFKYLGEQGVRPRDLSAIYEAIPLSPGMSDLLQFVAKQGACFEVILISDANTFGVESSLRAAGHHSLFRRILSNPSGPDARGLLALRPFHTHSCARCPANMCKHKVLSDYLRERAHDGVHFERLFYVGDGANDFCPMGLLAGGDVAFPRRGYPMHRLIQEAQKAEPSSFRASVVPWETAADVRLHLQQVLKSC
Rtt109 HAT inh = blocks Candida albicans Rtt109/Vps75 acetyltransferase activity | purified Rtt109/Vps75, ThioGlo CoA-SH fluorescence, 4 h | inhibition, % at 34.9 µM | 330,000 tested, 0.16% active;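 active = inhibition of at least 50% in every replicate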
Target sequence (Q5AAJ8 whole entry, looked up): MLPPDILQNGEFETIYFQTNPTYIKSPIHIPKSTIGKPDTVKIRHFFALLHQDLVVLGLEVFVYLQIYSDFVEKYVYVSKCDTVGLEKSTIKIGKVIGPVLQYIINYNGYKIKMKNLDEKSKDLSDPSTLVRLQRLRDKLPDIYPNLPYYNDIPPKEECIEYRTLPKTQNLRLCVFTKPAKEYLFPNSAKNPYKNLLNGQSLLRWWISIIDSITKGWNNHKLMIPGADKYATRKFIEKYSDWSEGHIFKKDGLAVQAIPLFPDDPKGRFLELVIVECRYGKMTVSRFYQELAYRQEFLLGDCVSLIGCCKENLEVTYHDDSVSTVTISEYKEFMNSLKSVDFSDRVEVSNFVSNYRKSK
SKKanGAS inh = SKKanGAS growth inhibition. 300,000 tested, 1.3% active. inhibition, % at 7.5 µM. S. pyogenes SKKanGAS, kanamycin growth, BacTiter-Glo, 6 h;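 active = mean replicate score, as percent of positive control median, at least 50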;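 note: strain carries kanamycin resistance gene driven by streptokinase promoter and grows in 40 µg/ml kanamycin; loss of luminescence reflects streptokinase promoter inhibition or plain growth inhibition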
WT yeast gro inh = growth inhibition of WT yeast, mitochondrial fusion screen. mitochondrial fusion phenotypic screen, WT strain. inhibition, % at 10 µM. 190,000 tested, 2.1% active. AID 1362; in the data active = inhibition above about 58%; tested in S. cerevisiae
caTPT1 confirm = confirmation of Candida albicans TPT1 inhibitors; AID 2149; inhibition, % at 5 µM; shares compounds with TPT1 inhibitor; 2,400 tested, 74% active; recombinant caTPT1, fluorescence polarization, RNase T1 coupled;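 active = inhibition above the primary screen limit, the mean inhibition of all tested compounds plus 3 SD, cut at about 25% in these data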
RNase T1 counter = blocks Aspergillus oryzae RNase T1, a TPT1 counter-screen; shares compounds with TPT1 inhibitor; RNase T1 cleavage, fluorescence polarization, 1536-well; inhibition, % at 5 µM; 2,400 tested, 83% active; AID 2153;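 active = inhibition above the solvent-only control well mean plus 3 SD, limit set per screening run, cut at about 23% in these data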;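 note: inhibitors block cleavage so intact labeled substrate keeps polarization high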
Target sequence (P00651 whole entry, looked up): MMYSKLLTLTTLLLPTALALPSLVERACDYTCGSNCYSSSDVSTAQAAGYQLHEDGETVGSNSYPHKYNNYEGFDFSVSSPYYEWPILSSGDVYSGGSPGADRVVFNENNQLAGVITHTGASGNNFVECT
Large screens that a line does not name were inactive (follow-up assays come after a bar, where shown). This is a sample that favours compounds with a hit; in the whole collection about 3.9% have one here.

CCOc1cc(/C=N/NC(=O)CSc2nncn2C)ccc1OCC(N)=O	none (no result: WT yeast gro inh)
c1ccc2c(c1)OCC(c1csc3ncnc(N4CCCC4)c13)O2 (centres undefined)	none
CC(NC(=O)/C=C/c1ccccc1[N+](=O)[O-])C1CC2CCC1C2 (centres undefined)	none (no result: WT yeast gro inh)
CC(C)c1ccc(/C=C2\CC/C(=C\C=N\N(C)C)C2=O)cc1	TPT1 inhibitor 80 | caTPT1 confirm 75 | RNase T1 counter 82
COC(=O)C1CC(=O)c2ccsc2C1 (centres undefined)	TPT1 inhibitor 64 | caTPT1 confirm inactive | RNase T1 counter inactive
COc1ccc(NC(=S)NC(C)c2ccncc2)cc1OC (centres undefined)	none
CCCCn1c(O)c(/C=C2\C=Nc3ccccc32)c(=O)[nH]c1=O	TPT1 inhibitor 30.3 (no result: WT yeast gro inh) | caTPT1 confirm 33.5 | RNase T1 counter 42.9
CCC1(C)Cc2ccccc2-c2c1c(=O)n(-c1ccc(C)cc1)c1nnnn21 (centres undefined)	none (no result: Platelet DG rel)
Cc1ccc(S(=O)(=O)c2cc(C#N)c(=O)[nH]c2N)cc1	TPT1 inhibitor 33 | caTPT1 confirm inactive | RNase T1 counter 29
COc1ccc(CCNC(=O)C(=O)NCC2OCCN2S(=O)(=O)c2cc(F)ccc2F)cc1 (centres undefined)	none (no result: WT yeast gro inh)
C=CCN1C(=O)/C(=C/c2ccc(O)c(OC)c2)S/C1=N/c1nccs1	TPT1 inhibitor 67.9 | caTPT1 confirm 74.3 | RNase T1 counter 77.0
Cc1ccc(C2=NN(C(=O)c3cccs3)C(c3ccccc3O)C2)cc1 (centres undefined)	none
N#CC1=C(N)SC(N)=C(C#N)C1c1ccnc2ccccc12	TPT1 inhibitor 103, PHOSPHO1 block 76 | caTPT1 confirm 74 | RNase T1 counter 85
Cc1cccc(NC(=O)CNC(=O)CCc2nc3sc4c(c3c(=O)[nH]2)CCCC4)c1C	TPT1 inhibitor 32 (no result: PHOSPHO1 block, WT yeast gro inh) | caTPT1 confirm 43 | RNase T1 counter 53
COc1cc(N2CCCC2)c(OC)cc1/C=C1/NC(=S)NC1=O	TPT1 inhibitor 131 | caTPT1 confirm 138 | RNase T1 counter 129
CCc1ccc(NC(=O)c2nc(S(=O)(=O)Cc3ccccc3)ncc2Cl)cc1	none (no result: WT yeast gro inh)
COc1ccc(C(=O)c2sc3nc(-c4ccccc4)ccc3c2N)cc1OC	TPT1 inhibitor 91, PHOSPHO1 block 88 | caTPT1 confirm 88 | RNase T1 counter 94
COC(=O)/C=C/C(=O)N1CCN(c2cccc(Cl)c2)CC1	TPT1 inhibitor 48 (no result: Rtt109 HAT inh) | caTPT1 confirm inactive | RNase T1 counter inactive
O=C(NC1CCCCC1)C1CCN(S(=O)(=O)c2cccc3nonc23)CC1	none (no result: WT yeast gro inh)
O=C(CCc1ccco1)CCc1ccco1	none (no result: TPT1 inhibitor, Platelet DG rel, PHOSPHO1 block, SKKanGAS inh, WT yeast gro inh)
O=C(Nc1ccc(S(=O)(=O)Nc2nccs2)cc1)c1ccc(=O)[nH]c1	TPT1 inhibitor 36 (no result: Rtt109 HAT inh) | caTPT1 confirm 37 | RNase T1 counter 51
CCCCCCCCOC(=O)CCc1c(C)[nH]c(=S)[nH]c1=O	none
CN(C)/C=C/C(=O)/C=C/c1cn(-c2ncc(C(F)(F)F)cc2Cl)c2ccccc12	TPT1 inhibitor 32 | caTPT1 confirm inactive | RNase T1 counter inactive
CC(C)C(=O)Nc1nnc(SCC(=O)NCc2cccs2)s1	TPT1 inhibitor 32, WT yeast gro inh 77 (no result: Rtt109 HAT inh) | caTPT1 confirm inactive | RNase T1 counter inactive
COc1ccc(/C(C)=N/NC(=S)NCCc2ccccc2)cc1	none
CC1CCC2(CC1)NC(=O)N(CC(=O)NC(C)c1ccc(F)c(F)c1)C2=O (centres undefined)	none (no result: TPT1 inhibitor, Platelet DG rel, PHOSPHO1 block, SKKanGAS inh, WT yeast gro inh)
CCOCCCNCC(=O)Nc1ccc(S(=O)(=O)NC(C)CC)cc1 (centres undefined)	TPT1 inhibitor 118 | caTPT1 confirm inactive | RNase T1 counter inactive
OCCC#Cc1c(-c2ccsc2)sc2ccccc12	none (no result: WT yeast gro inh)
COc1ccc(/C=N\NC(=S)SCN2C(=O)C3CCC(C)(C2=O)C3(C)C)cc1 (centres undefined)	none (no result: PHOSPHO1 block)
CN1C(=O)CC(c2cn(Cc3ccccc3)c3ccccc23)C1=O (centres undefined)	TPT1 inhibitor 26 (no result: WT yeast gro inh) | caTPT1 confirm 50 | RNase T1 counter 61
Cc1ccc(C(=O)N/N=C/c2c(O)ccc3ccccc23)cn1	TPT1 inhibitor 84, SKKanGAS inh 60 (no result: WT yeast gro inh) | caTPT1 confirm 93 | RNase T1 counter 96
Oc1c(N=NC(=S)Nc2ccccc2F)c2ccccc2n1Cc1ccccc1	SKKanGAS inh inconclusive
O=C(CCc1ccccc1)N=C1SC2CS(=O)(=O)CC2N1c1ccccc1F (centres undefined)	none (no result: WT yeast gro inh)
Cc1ccc(NC(=O)c2ccc(NCCc3ccccc3)c([N+](=O)[O-])c2)cc1F	TPT1 inhibitor 59 | caTPT1 confirm 108 | RNase T1 counter 113
O=C(COC(=O)/C=C/c1cccc(F)c1)NC1CCCCCC1	none (no result: TPT1 inhibitor, Platelet DG rel, PHOSPHO1 block, SKKanGAS inh, WT yeast gro inh)
COc1ccc(/C=C/C=C2\N=C(SC)SC2=O)cc1	TPT1 inhibitor 43 | caTPT1 confirm 46 | RNase T1 counter 56
COc1ccc(OCCC(=O)N2CCN(C)CC2)cc1	none (no result: WT yeast gro inh)
Nc1c(C(=O)Nc2ccc(Br)cc2)sc2nc(-c3ccco3)ccc12	TPT1 inhibitor 24 | caTPT1 confirm 35 | RNase T1 counter 44
CCOc1ccccc1C(=O)n1nc2nc(C)cc(C)c2c1N	TPT1 inhibitor 44 | caTPT1 confirm inactive | RNase T1 counter inactive
CCN1/C(=C/C(C)=O)Sc2ccc(OC)cc21	none
COc1ccc(NC(=O)c2cc(S(=O)(=O)N3CCOCC3)cn2C)cc1Cl	none (no result: WT yeast gro inh)
COc1ccc(NS(=O)(=O)c2cccc(C(=O)N/N=C(\C)c3cccnc3)c2)cc1	none (no result: TPT1 inhibitor, Platelet DG rel, PHOSPHO1 block, SKKanGAS inh, WT yeast gro inh)
CCOC(=O)C1CCN(CC(=O)Nc2c(C(=O)OC)[nH]c3cccc(Cl)c23)CC1	none
c1ccc2[nH]c(-c3cscn3)nc2c1	none
O=C1c2cccc3cccc(c23)C(=O)N1Cc1cccnc1	none (no result: WT yeast gro inh)
CCOC(=O)c1sc2cc([N+](=O)[O-])cc(SCC(=O)OC)c2c1N	TPT1 inhibitor 29, PHOSPHO1 block 99 | caTPT1 confirm 35 | RNase T1 counter 49
O=C(COc1ccccc1)N[C@@H]1c2ccccc2CC[C@@H]1O	none (no result: TPT1 inhibitor, Platelet DG rel, PHOSPHO1 block, SKKanGAS inh, WT yeast gro inh)
Cc1sc2nc(COC(=O)c3cccc(S(=O)(=O)N(C)c4ccccc4)c3)[nH]c(=O)c2c1C	TPT1 inhibitor 51.7 | caTPT1 confirm 44.8 | RNase T1 counter 55.2
O=C(COc1ccc2ccccc2c1)Nc1nccs1	TPT1 inhibitor 28 | caTPT1 confirm inactive | RNase T1 counter inactive
COC(=O)c1ccccc1NC(=O)Nc1ccc(C(=O)N2CCCC2)cc1	none
CCOC(=O)CSc1nc2ccccc2n1C(=O)OCC	TPT1 inhibitor 39 | caTPT1 confirm 37 | RNase T1 counter 47
